# Test results reported in the supplement of paper PMC4466140.
# Assays:
# Experiment in all cases: SPOT peptide array binding signal intensity (averaged, normalized) (arbitrary units (background-subtracted, floor 0; scale differs between SH3 domains)); higher = stronger binding of the SH3 domain to the peptide
# [1] = biological target: AgAbp1
# Method in brief: (§1)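 Cellulose membranes carried synthetic 15-mer peptides with cysteines swapped for serines. These were incubated overnight at 4°C with 10 μg/ml of GST-fused SH3 domains from four yeast species in TBS-based blocking buffer. Binding signal, detected with anti-GST antibody and quantified in Genespotter, is the normalized, background-subtracted spot intensity averaged over replicates, in arbitrary units specific to each domain.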
# [2] = biological target: AgBbc1
# Method in brief: as §1
# [3] = biological target: AgBem1-D1
# Method in brief: as §1
# [4] = biological target: AgBzz1-D1
# Method in brief: as §1
# [5] = biological target: AgBzz1-D2
# Method in brief: as §1
# [6] = biological target: AgCyk3
# Method in brief: as §1
# [7] = biological target: AgFus1
# Method in brief: as §1
# [8] = biological target: AgHof1
# Method in brief: as §1
# [9] = biological target: AgHse1
# Method in brief: as §1
# [10] = biological target: AgLsb1
# Method in brief: as §1
# [11] = biological target: AgLsb4
# Method in brief: as §1
# [12] = biological target: AgMyo5
# Method in brief: as §1
# [13] = biological target: AgNbp2
# Method in brief: as §1
# [14] = biological target: AgRvs167
# Method in brief: as §1
# [15] = biological target: AgSho1
# Method in brief: as §1
# [16] = biological target: AgSla1-D1-D2
# Method in brief: as §1
# [17] = biological target: AgSla1-D3
# Method in brief: as §1
# [18] = biological target: CaAbp1-D1
# Method in brief: as §1
# [19] = biological target: CaAbp1-D2
# Method in brief: as §1
# [20] = biological target: CaBbc1
# Method in brief: as §1
# [21] = biological target: CaBem1-D1
# Method in brief: as §1
# [22] = biological target: CaBzz1-D1
# Method in brief: as §1
# [23] = biological target: CaBzz1-D2
# Method in brief: as §1
# [24] = biological target: CaCyk3
# Method in brief: as §1
# [25] = biological target: CaFus1
# Method in brief: as §1
# [26] = biological target: CaHof1
# Method in brief: as §1
# [27] = biological target: CaHse1
# Method in brief: as §1
# [28] = biological target: CaLsb1
# Method in brief: as §1
# [29] = biological target: CaLsb4
# Method in brief: as §1
# [30] = biological target: CaMyo5
# Method in brief: as §1
# [31] = biological target: CaNbp2
# Method in brief: as §1
# [32] = biological target: CaRvs167
# Method in brief: as §1
# [33] = biological target: CaRvs167-3
# Method in brief: as §1
# [34] = biological target: CaSho1
# Method in brief: as §1
# [35] = biological target: CaSla1-D1-D2
# Method in brief: as §1
# [36] = biological target: CaSla1-D3
# Method in brief: as §1
# [37] = biological target: ScAbp1
# Method in brief: as §1
# [38] = biological target: ScBbc1
# Method in brief: as §1
# [39] = biological target: ScBem1-D1
# Method in brief: as §1
# [40] = biological target: ScBzz1-D1
# Method in brief: as §1
# [41] = biological target: ScBzz1-D2
# Method in brief: as §1
# [42] = biological target: ScCyk3
# Method in brief: as §1
# [43] = biological target: ScFus1
# Method in brief: as §1
# [44] = biological target: ScHof1
# Method in brief: as §1
# [45] = biological target: ScHse1
# Method in brief: as §1
# [46] = biological target: ScLsb1
# Method in brief: as §1
# [47] = biological target: ScLsb2
# Method in brief: as §1
# [48] = biological target: ScLsb3
# Method in brief: as §1
# [49] = biological target: ScLsb4
# Method in brief: as §1
# [50] = biological target: ScMyo3
# Method in brief: as §1
# [51] = biological target: ScMyo5
# Method in brief: as §1
# [52] = biological target: ScNbp2
# Method in brief: as §1
# [53] = biological target: ScPex13
# Method in brief: as §1
# [54] = biological target: ScRvs167
# Method in brief: as §1
# [55] = biological target: ScSho1
# Method in brief: as §1
# [56] = biological target: ScSla1-D1-D2
# Method in brief: as §1
# [57] = biological target: ScSla1-D3
# Method in brief: as §1
# [58] = biological target: SpAbp1-D1
# Method in brief: as §1
# [59] = biological target: SpBbc1
# Method in brief: as §1
# [60] = biological target: SpBzz1-D1
# Method in brief: as §1
# [61] = biological target: SpBzz1-D2
# Method in brief: as §1
# [62] = biological target: SpCyk3
# Method in brief: as §1
# [63] = biological target: SpHof1
# Method in brief: as §1
# [64] = biological target: SpHof1-2
# Method in brief: as §1
# [65] = biological target: SpHof1-3
# Method in brief: as §1
# [66] = biological target: SpHse1
# Method in brief: as §1
# [67] = biological target: SpLsb1
# Method in brief: as §1
# [68] = biological target: SpLsb4
# Method in brief: as §1
# [69] = biological target: SpMyo1
# Method in brief: as §1
# [70] = biological target: SpNbp2
# Method in brief: as §1
# [71] = biological target: SpPex13
# Method in brief: as §1
# [72] = biological target: SpRvs167
# Method in brief: as §1
# [73] = biological target: SpSla1-D1-D2
# Method in brief: as §1
# [74] = biological target: SpSla1-D3
# Method in brief: as §1
binder,measurement,setting,value
PSRRAPLQLPQLVNK,SPOT peptide array binding signal intensity,[1],15
same,SPOT peptide array binding signal intensity,[2],8.5
same,SPOT peptide array binding signal intensity,[3],26
same,SPOT peptide array binding signal intensity,[4],13
same,SPOT peptide array binding signal intensity,[5],35
same,SPOT peptide array binding signal intensity,[6],≤ 0
same,SPOT peptide array binding signal intensity,[7],≤ 0
same,SPOT peptide array binding signal intensity,[8],36.5
same,SPOT peptide array binding signal intensity,[9],≤ 0
same,SPOT peptide array binding signal intensity,[10],214
same,SPOT peptide array binding signal intensity,[11],≤ 0
same,SPOT peptide array binding signal intensity,[12],≤ 0
same,SPOT peptide array binding signal intensity,[13],3
same,SPOT peptide array binding signal intensity,[14],≤ 0
same,SPOT peptide array binding signal intensity,[15],≤ 0
same,SPOT peptide array binding signal intensity,[16],6
same,SPOT peptide array binding signal intensity,[17],1.5
same,SPOT peptide array binding signal intensity,[18],89.5
same,SPOT peptide array binding signal intensity,[19],52
same,SPOT peptide array binding signal intensity,[20],279
same,SPOT peptide array binding signal intensity,[21],11.5
same,SPOT peptide array binding signal intensity,[22],130
same,SPOT peptide array binding signal intensity,[23],41.8
same,SPOT peptide array binding signal intensity,[24],3
same,SPOT peptide array binding signal intensity,[25],23.5
same,SPOT peptide array binding signal intensity,[26],≤ 0
same,SPOT peptide array binding signal intensity,[27],≤ 0
same,SPOT peptide array binding signal intensity,[28],≤ 0
same,SPOT peptide array binding signal intensity,[29],17
same,SPOT peptide array binding signal intensity,[30],≤ 0
same,SPOT peptide array binding signal intensity,[31],324
same,SPOT peptide array binding signal intensity,[32],6
same,SPOT peptide array binding signal intensity,[33],≤ 0
same,SPOT peptide array binding signal intensity,[34],6
same,SPOT peptide array binding signal intensity,[35],21
same,SPOT peptide array binding signal intensity,[36],≤ 0
same,SPOT peptide array binding signal intensity,[37],13
same,SPOT peptide array binding signal intensity,[38],11.5
same,SPOT peptide array binding signal intensity,[39],11
same,SPOT peptide array binding signal intensity,[40],12
same,SPOT peptide array binding signal intensity,[41],10
same,SPOT peptide array binding signal intensity,[42],≤ 0
same,SPOT peptide array binding signal intensity,[43],≤ 0
same,SPOT peptide array binding signal intensity,[44],0.5
same,SPOT peptide array binding signal intensity,[45],35.5
same,SPOT peptide array binding signal intensity,[46],123
same,SPOT peptide array binding signal intensity,[47],5
same,SPOT peptide array binding signal intensity,[48],86
same,SPOT peptide array binding signal intensity,[49],≤ 0
same,SPOT peptide array binding signal intensity,[50],≤ 0
same,SPOT peptide array binding signal intensity,[51],1.5
same,SPOT peptide array binding signal intensity,[52],17
same,SPOT peptide array binding signal intensity,[53],≤ 0
same,SPOT peptide array binding signal intensity,[54],5.67
same,SPOT peptide array binding signal intensity,[55],35
same,SPOT peptide array binding signal intensity,[56],394
same,SPOT peptide array binding signal intensity,[57],32
same,SPOT peptide array binding signal intensity,[58],59
same,SPOT peptide array binding signal intensity,[59],≤ 0
same,SPOT peptide array binding signal intensity,[60],134
same,SPOT peptide array binding signal intensity,[61],≤ 0
same,SPOT peptide array binding signal intensity,[62],≤ 0
same,SPOT peptide array binding signal intensity,[63],7.75
same,SPOT peptide array binding signal intensity,[64],1.25
same,SPOT peptide array binding signal intensity,[65],89.8
same,SPOT peptide array binding signal intensity,[66],≤ 0
same,SPOT peptide array binding signal intensity,[67],45.2
same,SPOT peptide array binding signal intensity,[68],2
same,SPOT peptide array binding signal intensity,[69],0.5
same,SPOT peptide array binding signal intensity,[70],3
same,SPOT peptide array binding signal intensity,[71],≤ 0
same,SPOT peptide array binding signal intensity,[72],1.67
same,SPOT peptide array binding signal intensity,[73],≤ 0
same,SPOT peptide array binding signal intensity,[74],≤ 0
NIKVLLNPKLGKPVK,SPOT peptide array binding signal intensity,[1],15
same,SPOT peptide array binding signal intensity,[2],10.2
same,SPOT peptide array binding signal intensity,[3],4
same,SPOT peptide array binding signal intensity,[4],13
same,SPOT peptide array binding signal intensity,[5],73.5
same,SPOT peptide array binding signal intensity,[6],≤ 0
same,SPOT peptide array binding signal intensity,[7],316
same,SPOT peptide array binding signal intensity,[8],17
same,SPOT peptide array binding signal intensity,[9],760
same,SPOT peptide array binding signal intensity,[10],≤ 0
same,SPOT peptide array binding signal intensity,[11],61
same,SPOT peptide array binding signal intensity,[12],2.5
same,SPOT peptide array binding signal intensity,[13],31.5
same,SPOT peptide array binding signal intensity,[14],4
same,SPOT peptide array binding signal intensity,[15],108
same,SPOT peptide array binding signal intensity,[16],39.5
same,SPOT peptide array binding signal intensity,[17],7.5
same,SPOT peptide array binding signal intensity,[18],407
same,SPOT peptide array binding signal intensity,[19],32.5
same,SPOT peptide array binding signal intensity,[20],15.2
same,SPOT peptide array binding signal intensity,[21],0.5
same,SPOT peptide array binding signal intensity,[22],160
same,SPOT peptide array binding signal intensity,[23],48.5
same,SPOT peptide array binding signal intensity,[24],≤ 0
same,SPOT peptide array binding signal intensity,[25],968
same,SPOT peptide array binding signal intensity,[26],≤ 0
same,SPOT peptide array binding signal intensity,[27],9
same,SPOT peptide array binding signal intensity,[28],2
same,SPOT peptide array binding signal intensity,[29],16
same,SPOT peptide array binding signal intensity,[30],4.5
